# Results published in ChEMBL document CHEMBL1961873, “Compounds: GSK PKIS; Assays: Nanosyn kinase panel” (2012).
# Columns and labels:
# [1] = molecular target: T1, 3-phosphoinositide-dependent protein kinase 1 (Homo sapiens) (UniProt O15530); conditions: at 0.1 µM;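 also: values are mean inhibition of PDK1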
# T1 sequence (whole entry): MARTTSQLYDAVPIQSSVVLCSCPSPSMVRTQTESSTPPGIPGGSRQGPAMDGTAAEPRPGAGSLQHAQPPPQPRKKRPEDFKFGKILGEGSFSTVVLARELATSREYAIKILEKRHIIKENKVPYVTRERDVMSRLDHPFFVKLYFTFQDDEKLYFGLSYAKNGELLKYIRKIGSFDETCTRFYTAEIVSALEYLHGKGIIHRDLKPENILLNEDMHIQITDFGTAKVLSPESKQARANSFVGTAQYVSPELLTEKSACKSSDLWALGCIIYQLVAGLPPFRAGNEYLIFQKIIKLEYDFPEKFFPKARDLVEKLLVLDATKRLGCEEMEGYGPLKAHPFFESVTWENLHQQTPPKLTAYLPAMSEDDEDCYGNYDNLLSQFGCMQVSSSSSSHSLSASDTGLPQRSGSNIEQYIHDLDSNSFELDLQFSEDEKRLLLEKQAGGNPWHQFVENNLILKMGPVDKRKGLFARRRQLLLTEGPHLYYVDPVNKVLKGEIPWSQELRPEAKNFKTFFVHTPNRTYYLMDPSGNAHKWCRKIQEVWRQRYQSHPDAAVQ
# [2] = molecular target: cAMP-dependent protein kinase catalytic subunit alpha (Homo sapiens) (UniProt P17612); conditions: at 0.1 µM
# [3] = molecular target: cAMP-dependent protein kinase catalytic subunit alpha (Homo sapiens) (UniProt P17612); conditions: at 1 µM
# [4] = molecular target: Protein kinase C alpha type (Homo sapiens) (UniProt P17252); conditions: at 0.1 µM
# [5] = molecular target: Protein kinase C alpha type (Homo sapiens) (UniProt P17252); conditions: at 1 µM
# [6] = molecular target: Protein kinase C beta type (Homo sapiens) (UniProt P05771); conditions: at 0.1 µM
# Sequence of Protein kinase C beta type (Homo sapiens) (P05771 2-671 limits assumed): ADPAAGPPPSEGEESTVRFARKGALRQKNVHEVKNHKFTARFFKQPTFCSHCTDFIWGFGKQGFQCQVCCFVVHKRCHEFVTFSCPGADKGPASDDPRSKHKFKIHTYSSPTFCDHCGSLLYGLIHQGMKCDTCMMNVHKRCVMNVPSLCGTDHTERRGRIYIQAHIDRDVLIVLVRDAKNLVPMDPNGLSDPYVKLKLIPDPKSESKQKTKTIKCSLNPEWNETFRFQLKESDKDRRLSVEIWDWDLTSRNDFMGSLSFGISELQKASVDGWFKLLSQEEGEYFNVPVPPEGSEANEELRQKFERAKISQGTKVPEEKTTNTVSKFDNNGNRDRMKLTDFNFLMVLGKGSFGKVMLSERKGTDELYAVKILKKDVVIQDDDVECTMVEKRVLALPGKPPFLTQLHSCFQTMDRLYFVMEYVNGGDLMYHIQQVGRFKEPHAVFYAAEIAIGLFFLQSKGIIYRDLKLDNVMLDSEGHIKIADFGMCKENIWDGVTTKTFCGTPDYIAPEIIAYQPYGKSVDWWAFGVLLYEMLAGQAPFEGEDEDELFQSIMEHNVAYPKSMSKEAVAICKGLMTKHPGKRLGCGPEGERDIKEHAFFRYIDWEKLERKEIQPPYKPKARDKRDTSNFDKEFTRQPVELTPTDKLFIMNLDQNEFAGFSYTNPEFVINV
# [7] = molecular target: Protein kinase C beta type (Homo sapiens) (UniProt P05771); conditions: at 1 µM
# [8] = molecular target: Protein kinase C eta type (Homo sapiens) (UniProt P24723); conditions: at 0.1 µM
# Sequence of Protein kinase C eta type (Homo sapiens) (P24723 whole entry): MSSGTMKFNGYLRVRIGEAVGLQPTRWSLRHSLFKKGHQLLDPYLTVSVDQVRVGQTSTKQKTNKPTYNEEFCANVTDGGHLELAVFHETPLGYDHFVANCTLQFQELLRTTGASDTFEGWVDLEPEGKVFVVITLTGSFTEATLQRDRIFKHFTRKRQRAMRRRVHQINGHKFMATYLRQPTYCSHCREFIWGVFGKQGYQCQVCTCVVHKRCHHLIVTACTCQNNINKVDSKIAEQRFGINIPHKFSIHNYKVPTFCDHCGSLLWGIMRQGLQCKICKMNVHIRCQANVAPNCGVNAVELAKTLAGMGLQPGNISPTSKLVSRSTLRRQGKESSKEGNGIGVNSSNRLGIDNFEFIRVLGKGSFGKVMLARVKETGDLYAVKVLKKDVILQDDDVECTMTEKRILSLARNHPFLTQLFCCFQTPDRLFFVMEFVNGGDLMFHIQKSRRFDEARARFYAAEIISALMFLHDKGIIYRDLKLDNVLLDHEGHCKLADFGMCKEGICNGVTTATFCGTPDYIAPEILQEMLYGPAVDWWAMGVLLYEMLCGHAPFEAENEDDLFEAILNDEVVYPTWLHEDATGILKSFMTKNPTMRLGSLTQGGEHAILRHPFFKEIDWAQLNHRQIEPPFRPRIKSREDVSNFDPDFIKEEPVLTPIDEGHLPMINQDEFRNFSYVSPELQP
# [9] = molecular target: Protein kinase C eta type (Homo sapiens) (UniProt P24723); conditions: at 1 µM
# [10] = molecular target: Protein kinase C gamma type (Homo sapiens) (UniProt P05129); conditions: at 0.1 µM
# [11] = molecular target: Protein kinase C gamma type (Homo sapiens) (UniProt P05129); conditions: at 1 µM
# [12] = molecular target: T2, Protein kinase C iota type (Homo sapiens) (UniProt P41743); conditions: at 0.1 µM
# T2 sequence (whole entry): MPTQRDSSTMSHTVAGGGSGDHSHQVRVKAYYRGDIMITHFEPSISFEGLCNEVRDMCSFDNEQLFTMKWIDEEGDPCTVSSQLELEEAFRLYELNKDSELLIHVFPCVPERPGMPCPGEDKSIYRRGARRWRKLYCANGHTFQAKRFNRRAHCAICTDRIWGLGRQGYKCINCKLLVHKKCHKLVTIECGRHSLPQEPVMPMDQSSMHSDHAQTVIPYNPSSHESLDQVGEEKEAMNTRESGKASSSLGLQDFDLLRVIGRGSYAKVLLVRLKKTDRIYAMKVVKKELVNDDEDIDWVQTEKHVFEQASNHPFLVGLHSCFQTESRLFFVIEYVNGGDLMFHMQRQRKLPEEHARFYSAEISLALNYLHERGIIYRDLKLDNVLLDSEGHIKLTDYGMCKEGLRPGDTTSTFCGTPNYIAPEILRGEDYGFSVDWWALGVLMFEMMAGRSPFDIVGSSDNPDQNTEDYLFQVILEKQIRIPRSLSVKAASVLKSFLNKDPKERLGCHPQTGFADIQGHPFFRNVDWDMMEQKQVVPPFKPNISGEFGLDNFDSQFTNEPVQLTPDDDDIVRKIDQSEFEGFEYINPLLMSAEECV
# [13] = molecular target: T2, Protein kinase C iota type (Homo sapiens); conditions: at 1 µM
# [14] = molecular target: Protein kinase C theta type (Homo sapiens) (UniProt Q04759); conditions: at 0.1 µM
# Sequence of Protein kinase C theta type (Homo sapiens) (Q04759 whole entry, looked up): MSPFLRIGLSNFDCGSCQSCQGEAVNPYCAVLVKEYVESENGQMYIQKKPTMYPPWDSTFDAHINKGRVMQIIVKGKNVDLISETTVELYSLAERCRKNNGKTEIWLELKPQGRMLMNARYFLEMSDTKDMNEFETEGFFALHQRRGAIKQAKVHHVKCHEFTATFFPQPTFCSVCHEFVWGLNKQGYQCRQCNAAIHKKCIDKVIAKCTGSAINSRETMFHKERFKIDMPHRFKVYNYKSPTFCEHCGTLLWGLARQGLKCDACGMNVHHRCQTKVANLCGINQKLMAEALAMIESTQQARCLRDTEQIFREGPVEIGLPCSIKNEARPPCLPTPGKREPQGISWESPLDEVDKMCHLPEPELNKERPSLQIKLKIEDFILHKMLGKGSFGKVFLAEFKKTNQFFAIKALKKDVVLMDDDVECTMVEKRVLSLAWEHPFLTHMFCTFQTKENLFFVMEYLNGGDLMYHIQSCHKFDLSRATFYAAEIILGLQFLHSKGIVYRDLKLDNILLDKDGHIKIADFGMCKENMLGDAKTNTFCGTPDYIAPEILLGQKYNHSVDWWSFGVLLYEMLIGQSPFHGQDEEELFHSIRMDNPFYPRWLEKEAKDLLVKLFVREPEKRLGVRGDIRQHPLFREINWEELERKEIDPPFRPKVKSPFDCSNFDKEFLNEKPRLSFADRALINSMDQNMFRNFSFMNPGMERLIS
# [15] = molecular target: Protein kinase C theta type (Homo sapiens) (UniProt Q04759); conditions: at 1 µM
# [16] = molecular target: Protein kinase C beta type (Homo sapiens) (UniProt P05771); conditions: at 0.1 µM; remark: listed apart in the source
# [17] = molecular target: Protein kinase C beta type (Homo sapiens) (UniProt P05771); conditions: at 1 µM; remark: listed apart in the source
# [18] = molecular target: T3, Serine/threonine-protein kinase D1 (Homo sapiens) (UniProt Q15139); conditions: at 0.1 µM
# T3 sequence (whole entry): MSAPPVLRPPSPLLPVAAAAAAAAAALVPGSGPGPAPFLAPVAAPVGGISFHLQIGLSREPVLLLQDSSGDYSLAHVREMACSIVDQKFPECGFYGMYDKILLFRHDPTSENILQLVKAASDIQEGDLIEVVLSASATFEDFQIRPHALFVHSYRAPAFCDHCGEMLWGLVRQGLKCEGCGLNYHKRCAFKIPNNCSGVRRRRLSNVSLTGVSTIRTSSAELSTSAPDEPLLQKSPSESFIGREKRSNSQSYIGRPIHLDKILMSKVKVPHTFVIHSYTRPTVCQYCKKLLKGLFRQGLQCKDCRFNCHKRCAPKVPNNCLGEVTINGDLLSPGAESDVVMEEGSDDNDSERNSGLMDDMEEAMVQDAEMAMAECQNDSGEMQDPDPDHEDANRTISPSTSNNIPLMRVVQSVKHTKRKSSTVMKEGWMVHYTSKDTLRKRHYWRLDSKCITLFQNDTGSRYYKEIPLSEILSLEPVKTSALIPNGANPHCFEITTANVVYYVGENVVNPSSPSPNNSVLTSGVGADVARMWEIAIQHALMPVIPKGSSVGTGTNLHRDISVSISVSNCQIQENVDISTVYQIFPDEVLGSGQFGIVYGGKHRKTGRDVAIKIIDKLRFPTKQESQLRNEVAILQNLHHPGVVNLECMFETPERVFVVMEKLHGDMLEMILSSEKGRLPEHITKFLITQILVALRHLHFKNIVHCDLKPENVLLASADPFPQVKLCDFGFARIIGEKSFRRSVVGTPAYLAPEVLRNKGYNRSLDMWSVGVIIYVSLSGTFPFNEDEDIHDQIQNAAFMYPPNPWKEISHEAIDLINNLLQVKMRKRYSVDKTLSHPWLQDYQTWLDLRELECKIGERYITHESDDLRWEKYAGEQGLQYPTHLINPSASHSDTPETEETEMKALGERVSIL
# [19] = molecular target: T3, Serine/threonine-protein kinase D1 (Homo sapiens); conditions: at 1 µM
# [20] = molecular target: T4, Serine/threonine-protein kinase D2 (Homo sapiens) (UniProt Q9BZL6); conditions: at 0.1 µM;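 also: reported percent inhibition values are means, part of the GSK PKIS kinase panel screen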
# T4 sequence (whole entry): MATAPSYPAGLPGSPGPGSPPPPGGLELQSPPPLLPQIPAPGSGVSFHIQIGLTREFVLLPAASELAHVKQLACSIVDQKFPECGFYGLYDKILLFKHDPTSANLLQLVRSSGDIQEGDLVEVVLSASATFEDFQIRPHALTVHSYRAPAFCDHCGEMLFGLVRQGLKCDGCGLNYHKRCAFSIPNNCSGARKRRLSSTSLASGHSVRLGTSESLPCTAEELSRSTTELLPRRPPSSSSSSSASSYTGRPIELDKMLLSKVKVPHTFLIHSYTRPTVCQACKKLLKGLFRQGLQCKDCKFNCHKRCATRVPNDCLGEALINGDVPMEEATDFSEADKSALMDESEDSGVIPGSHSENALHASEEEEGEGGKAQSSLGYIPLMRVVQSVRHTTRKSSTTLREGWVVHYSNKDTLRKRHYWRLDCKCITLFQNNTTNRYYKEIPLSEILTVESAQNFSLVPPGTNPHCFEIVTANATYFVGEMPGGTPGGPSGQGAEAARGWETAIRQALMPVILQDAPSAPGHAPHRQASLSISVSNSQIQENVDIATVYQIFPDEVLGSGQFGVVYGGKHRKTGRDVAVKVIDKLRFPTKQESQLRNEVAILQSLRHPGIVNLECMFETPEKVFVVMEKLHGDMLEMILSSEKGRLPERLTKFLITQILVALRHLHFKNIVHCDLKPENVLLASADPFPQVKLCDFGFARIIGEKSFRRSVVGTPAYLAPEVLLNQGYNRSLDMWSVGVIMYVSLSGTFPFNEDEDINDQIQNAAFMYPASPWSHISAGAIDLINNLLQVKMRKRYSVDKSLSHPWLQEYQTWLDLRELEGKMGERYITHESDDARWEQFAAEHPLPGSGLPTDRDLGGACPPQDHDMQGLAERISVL
compound,measurement,setting,value
Cc1ccc(NC(=O)c2ccoc2)cc1-c1ccc(C(=O)NCC2CC2)cc1,inhibition,[1],0.18%
same,inhibition,[2],2.1%
same,inhibition,[3],2.23%
same,inhibition,[4],-0.03%
same,inhibition,[5],0.82%
same,inhibition,[6],1.84%
same,inhibition,[7],1.76%
same,inhibition,[8],4.75%
same,inhibition,[9],3.88%
same,inhibition,[10],-1.55%
same,inhibition,[11],-0.41%
same,inhibition,[12],1.53%
same,inhibition,[13],-0.02%
same,inhibition,[14],0.79%
same,inhibition,[15],0.76%
same,inhibition,[16],-0.21%
same,inhibition,[17],0.92%
same,inhibition,[18],3.2%
same,inhibition,[19],2.32%
same,inhibition,[20],2.39%
NC(=O)c1ccc(Oc2nccc(-c3c(-c4ccc(F)cc4)ncn3C3CCNCC3)n2)cc1,inhibition,[1],1.43%
same,inhibition,[2],8.89%
same,inhibition,[3],43%
same,inhibition,[4],1.16%
same,inhibition,[5],2.25%
same,inhibition,[6],1.04%
same,inhibition,[7],5.96%
same,inhibition,[8],5.08%
same,inhibition,[9],5.97%
same,inhibition,[10],2.56%
same,inhibition,[11],2.68%
same,inhibition,[12],2.53%
same,inhibition,[13],1.91%
same,inhibition,[14],3.83%
same,inhibition,[15],3.82%
same,inhibition,[16],1.9%
same,inhibition,[17],5.22%
same,inhibition,[18],4.57%
same,inhibition,[19],6.71%
same,inhibition,[20],4.04%
NC(=O)c1cc(-c2ccncc2)cc(-c2ccccc2)c1N,inhibition,[1],2.16%
same,inhibition,[2],2.43%
same,inhibition,[3],6.13%
same,inhibition,[4],1.21%
same,inhibition,[5],4.38%
same,inhibition,[6],1.43%
same,inhibition,[7],1.87%
same,inhibition,[8],5.05%
same,inhibition,[9],7.89%
same,inhibition,[10],-0.73%
same,inhibition,[11],4.29%
same,inhibition,[12],2.83%
same,inhibition,[13],4.85%
same,inhibition,[14],2.27%
same,inhibition,[15],4.49%
same,inhibition,[16],1.9%
same,inhibition,[17],2.02%
same,inhibition,[18],4.07%
same,inhibition,[19],6.39%
same,inhibition,[20],5.01%
COc1cc2ncn(-c3cc(OCCc4ccccc4)c(C(N)=O)s3)c2cc1OC,inhibition,[1],1.29%
same,inhibition,[2],1.37%
same,inhibition,[3],-1.08%
same,inhibition,[4],0.95%
same,inhibition,[5],1.14%
same,inhibition,[6],0.05%
same,inhibition,[7],-0.8%
same,inhibition,[8],-1.3%
same,inhibition,[9],0.58%
same,inhibition,[10],1.89%
same,inhibition,[11],1.47%
same,inhibition,[12],1.14%
same,inhibition,[13],1.71%
same,inhibition,[14],0.51%
same,inhibition,[15],-0.63%
same,inhibition,[16],0.9%
same,inhibition,[17],1.22%
same,inhibition,[18],2.65%
same,inhibition,[19],5.06%
same,inhibition,[20],3.79%
